Among the data in PubChem BioAssay (NCATS) are Potency values, retold here.

Inconclusive results are not listed. Where a call stands in place of a potency, no number is given. Active and inactive are the calls of the source. Calls follow the shape of the full dose curve.

For this experiment, the target named is Nucleoprotein (Lymphocytic choriomeningitis virus (strain Armstrong)) (UniProt P09992). Description: qHTS for Inhibitors of the Functional Ribonucleoprotein Complex (vRNP) of Lymphocytic Choriomeningitis Arenaviruses (LCMV): LCMV Primary Screen - GLuc reporter signal (AID 1347086). Also: nearly all actives have a fitted effect of over 70% in size. To be noted: LCMV minigenome vRNP cell assay, Gaussia luciferase reporter; series mostly up to 57.5 µM. A general note: Quantitative high-throughput screening tests each substance at several concentrations.
Nucleoprotein (Lymphocytic choriomeningitis virus (strain Armstrong)), sequence (P09992 whole entry, looked up): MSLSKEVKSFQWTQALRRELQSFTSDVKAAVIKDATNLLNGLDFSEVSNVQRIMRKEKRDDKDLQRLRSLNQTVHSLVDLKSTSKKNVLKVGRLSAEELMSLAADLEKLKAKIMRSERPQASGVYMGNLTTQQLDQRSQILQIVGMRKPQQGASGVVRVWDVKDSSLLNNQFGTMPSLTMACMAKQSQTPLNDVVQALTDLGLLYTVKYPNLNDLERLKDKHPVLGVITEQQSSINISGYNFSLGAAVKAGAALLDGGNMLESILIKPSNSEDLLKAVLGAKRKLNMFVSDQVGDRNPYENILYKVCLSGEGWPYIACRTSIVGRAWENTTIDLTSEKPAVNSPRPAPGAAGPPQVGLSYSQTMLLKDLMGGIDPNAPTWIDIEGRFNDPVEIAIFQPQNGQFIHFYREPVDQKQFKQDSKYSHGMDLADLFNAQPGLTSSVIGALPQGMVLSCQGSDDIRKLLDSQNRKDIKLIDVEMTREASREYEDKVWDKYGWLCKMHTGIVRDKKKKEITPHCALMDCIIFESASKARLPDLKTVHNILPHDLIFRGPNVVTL
`O=C1N[C@@H](Cc2cnc[nH]2)C(=O)N2CCC[C@@H]12`: the Potency result is “inactive”.
As for `CCCCCCC[C@@H](C/C=C/CCC(=O)O)OC`, the Potency result was “inactive”.
For `OC[C@H]1O[C@@H](OC[C@H]2O[C@@H](O)[C@H](O)[C@@H](O)[C@@H]2O)[C@H](O)[C@@H](O)[C@@H]1O`, the Potency result is “inactive”.
The result for `CCCC1CCCC(=O)O1` (stereo not given) reads “inactive”.
Take `CC1(C)C[C@H]2C3=CCC4[C@@]5(C)CC[C@H](O)C(C)(C)C5CC[C@@]4(C)[C@]3(C)[C@@H](O)[C@@H](O)[C@@]2(CO)[C@@H](O)[C@@H]1O` (stereo not given in full): the Potency result is “inactive”.
The result for `C[C@]1(CC/C(=C/CO)CO)[C@H](CO)CC[C@@]23COC(=O)C2=CCC[C@@H]31` reads “inactive”; that for `CC(C)c1cccc(O)c1`, “inactive”.
In the case of `CC1CC(C)C(=O)C1=O` (stereo not given) it was “inactive”; in that of `CC1=CC[C@@]23C[C@@H]1C(C)(C)[C@@H]2CC[C@H]3C`, “inactive”; in that of `COc1cc(O)c(C(C)=O)c2c1C=CC(C)(C)O2`, “inactive”.
In the case of `CC(Cc1c[nH]c2ccccc12)C(=O)O` (stereo not given) it was “inactive”.
On to `O=c1c(O)c(-c2ccccc2)oc2cc(O)cc(O)c12`, for which the Potency entry is “inactive”.
Regarding `CC1(C)CC(=O)c2cc(O)ccc2O1`, the Potency result was “inactive”.
The result for `Oc1cc(O)cc(C=Cc2ccc(O)c(O)c2)c1` reads “inactive”; that for `COc1ccc2c(Oc3ccc(NC(=O)c4c(C)n(CC(C)(C)O)n(-c5ccccc5)c4=O)nc3)ccnc2c1`, “inactive”; that for `O=C1CCCCCCCCCCCCCC1`, “inactive”.
For `COC1=C(C)C(O)=C(C(=O)/C=C/c2ccccc2)C(=O)C1(C)C`, the Potency result was “inactive”.
In the case of `CCN1C[C@]2(C)CCC(OC)[C@@]34C5C[C@@H]6CC[C@@](O)(C5C(=O)O6)[C@@H](C(O)C23)[C@@H]14` (stereo not given in full) it was “inactive”; in that of `C=CC(C)=C[C@@]1(C)SC(=O)C(C)=C1O`, “inactive”; in that of `O=C(CO)c1c[nH]c2ccccc12`, “inactive”.
In the case of `O=C(c1ccccc1)N1CCCCC1` it was “inactive”; in that of `COC(=O)c1c(C)cc(O)c(C)c1O`, “inactive”; in that of `C[C@@H]1CC[C@]2(C(=O)O[C@@H]3O[C@H](CO)[C@@H](O)[C@H](O)[C@H]3O)CC[C@]3(C)C(=CCC4[C@@]5(C)CC[C@H](O[C@@H]6OC[C@H](O)[C@H](O[C@@H]7O[C@H](CO)[C@@H](O)[C@H](O)[C@H]7O)[C@H]6O)C(C)(C)C5CC[C@]43C)C2[C@]1(C)O` (stereo not given in full), “inactive”.
As to `C[C@H](Cn1cnc2c(N)ncnc21)OCP(=O)(O)O`, the Potency entry is “inactive”.
In the case of `CNCC(=O)O` it was “inactive”; in that of `C=CC(C)(CCC=C(C)C)OC(=O)CC(C)C` (stereo not given), “inactive”; in that of `C[C@@H]1O[C@@H](OC2C(O)C(OCCc3ccc(O)c(O)c3)OC(CO)C2OC(=O)/C=C/c2ccc(O)c(O)c2)[C@H](O)[C@H](O)[C@H]1O` (stereo not given in full), “inactive”.
In the case of `COc1cc(O)cc2c1[C@@H]1Oc3c(ccc(O)c3CC=C(C)C)[C@@H]1CO2` it was “inactive”.
The result for `CC(C)CCOC(=O)CC(C)C` reads “inactive”; that for `COc1ccc([C@H]2c3cc(OC)c(OC)cc3C[C@@H](C)[C@@H]2C)cc1OC`, “inactive”.
Regarding `CC(C)=C[C@H]1C[C@H](C)[C@H]2CC[C@H](C)c3c(O[C@@H]4OC[C@@H](O)[C@H](O)C4O)c(O)c(C)c1c32` (stereo not given in full), the Potency result was “inactive”.
As for `CN(CC=CC#CC(C)(C)C)Cc1cccc2ccccc12`, the Potency entry was “inactive”.
Consider `C/C=C\C/C=C/CCCCCCCCOC(C)=O`, for which the Potency result is “inactive”.
The result for `COc1c2c(c3c(c1OC)c(=O)c1ccccc1n3C)OCO2` reads “inactive”; that for `NC1=N[C@H](O)[C@H]2C3O[C@]4(O)O[C@H](C(O)[C@@]2(N1)[C@@H]4O)C3(O)CO` (stereo not given in full), “inactive”; that for `CC1CC[C@@]2(OC1)O[C@H]1CC3[C@@H]4C[C@@H](O)[C@@]5(O)C[C@@H](O)[C@H](O)C[C@]5(C)[C@H]4CC[C@]3(C)[C@H]1[C@@H]2C` (stereo not given in full), “inactive”.
On to `COc1cc2oc(=O)c3c4c(cc5ccc(c1CCN(C)C)c2c53)OCO4`, for which the Potency entry is “inactive”.
Take `CN1CCc2cc3c(cc2C1)OCO3`: the Potency entry was “inactive”.
The result for `CC1=CC2OC3CC4OC(=O)C=CC=CC(C(C)O)OCC(O)C(C)CC(=O)OCC2(CC1O)C4(C)C31CO1` (stereo not given) reads “inactive”.
The result for `CC/C=C\CCOC(C)=O` reads “inactive”.
